HCV inh = blocks hepatitis C virus | AID 651820 | Huh7.5.1 HCVcc-Cre infection, luciferase reporter, 44 h | 340,000 tested, 3.4% active | Potency, µM (series often up to 41.8 µM), hits mostly inhibitors
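Seed cells (1,000/well) for 4 h; treat with compound and infect with HCVcc-Cre, moi about 0.5. Incubate 44 h, then detect luciferase activity.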
Cycloheximide cs = counter-screen hit for Shiga toxin inhibitors, cycloheximide; cell reporter, cycloheximide protein synthesis inhibition counterscreen; max response, %; 300,000 tested, 12% active; AID 2314; in the data active = max response mostly above about 13%, no sharp cut-off; inactive = mostly below about 14%; also: read at 38.3 µM for the half of the compounds with a filed dose
Shiga toxin inh = inhibitors of Shiga toxin in Vero cells | Vero cells, Shiga toxin protein synthesis inhibition reporter | inhibition, % at 38.7 µM | 290,000 tested, 9.2% active | AID 2315; in the data active = inhibition mostly above about 28%, no sharp cut-off; inactive = mostly below about 43%
HCMV antiviral = inhibitors of human cytomegalovirus | 410,000 tested, 4.5% active | activity change, negative = inhibition, % at 57.5 µM | AID 1259415 | HFF cells, HCMV-luciferase reporter, 72 h; active compounds read low; in the data active = activity change below about -60%; inconclusive = no clear call, values can overlap the other calls; inactive = above about -39%
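Two-dose cell screen: HFF monolayers treated with compounds and infected with luciferase-expressing HCMV at 1 PFU/cell, 72 h at 37C, then lysed for luciferase measurement.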
Pf growth 48h = P. falciparum growth inhibition at 48 hours (one generation) | P. falciparum luciferase growth in erythrocytes, 48 h | Potency, µM (top dose mostly 28.7 µM), actives largely listed as inhibitors | 310,000 tested, 5.9% active | AID 504832
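Compounds are pin-transferred into medium, infected erythrocytes (2% hematocrit, 0.1% parasitemia final) are added, and plates sit one parasite generation at 37 C in 5% CO2. Detection reagent is then added and luminescence measured.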
Pf growth 96h = inhibits malaria parasite growth, 96 h; P. falciparum luciferase reporter growth, 96 h; Potency, µM (titrated, usually from 28.7 µM), most hits filed as inhibitors; 320,000 tested, 6.9% active; AID 504834
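Luminescence readout: decreased luciferase signal marks inhibited growth of reporter-expressing P. falciparum in infected red cells (2% hematocrit, 0.05% parasitemia final), exposed to compound two generations (96 h, 37 C, 5% CO2).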
A number is an active result. Only some compounds are listed: those with a hit (about 21% of all), similar ones and a draw of the others. Unless noted, calls follow the shape of the dose curve; as a rule, active = well fitted inhibition curve with a large enough effect; inconclusive = small, poorly fitted or top-dose-only effect, or another doubt; inactive = no such curve, though single readings can be large or run the other way.

For CCOc1ccc(OCCC(=O)Nc2cccc(S(=O)(=O)N3CCCC3)c2)cc1 the results were HCV inh 11µM, HCMV antiviral inactive, Pf growth 48h inconclusive and Pf growth 96h 15µM.
CC(=O)C1=C(O)CC(c2ccccc2)CC1=NCCc1c(C)[nH]c2ccc(C)cc12 (stereo not given) was read as HCV inh inactive, Cycloheximide cs inactive, Shiga toxin inh inactive, HCMV antiviral inactive, Pf growth 48h inconclusive and Pf growth 96h inconclusive.
For COc1ccc(NS(=O)(=O)c2cccc(C(=O)NC3CCN(Cc4ccccc4)CC3)c2)cc1 the results were HCV inh inconclusive, Cycloheximide cs inactive, Shiga toxin inh inactive, HCMV antiviral -65, Pf growth 48h inactive and Pf growth 96h inconclusive.
CSc1ccc(-c2nc3ccc(C)cn3c2Nc2ccccc2C)cc1 was read as HCMV antiviral inactive.
`Cc1ccccc1NC(=S)NCCC(c1ccccc1)c1ccccc1` gave HCV inh inactive, Cycloheximide cs inactive, Shiga toxin inh inactive, HCMV antiviral inactive, Pf growth 48h inactive and Pf growth 96h inactive.
Screening CC(C)(C)n1nnnc1C(c1ccccc1F)N(Cc1ccco1)CC1CCCO1 (stereo not given) returned HCV inh inactive, Cycloheximide cs inactive, Shiga toxin inh inactive, HCMV antiviral inconclusive, Pf growth 48h 13µM and Pf growth 96h inactive.
Cc1ccc(-c2csc3nc(C)n(N)c(=O)c23)cc1 was read as HCV inh inactive, Cycloheximide cs inactive, Shiga toxin inh inactive, HCMV antiviral -86, Pf growth 48h inactive and Pf growth 96h inactive.
O=C(O)CCC(=O)NNC(=O)CCCOc1ccc(Cl)cc1Cl was read as HCV inh inactive, Cycloheximide cs inactive, Shiga toxin inh inactive, HCMV antiviral inconclusive, Pf growth 48h inactive and Pf growth 96h inactive.
For COc1cccc(-c2nn(C)c3sc(C(=O)Nc4ccc5c(c4)OCCO5)cc23)c1 the results were HCV inh 3.2µM, Cycloheximide cs 61, Shiga toxin inh 75, Pf growth 48h inconclusive and Pf growth 96h inactive.
For COc1ccc(Oc2nc(Oc3ccc(OC)cc3)nc(Oc3ccc(OC)cc3)n2)cc1 the results were HCV inh inactive, Cycloheximide cs inactive, Shiga toxin inh inactive, HCMV antiviral inactive, Pf growth 48h inactive and Pf growth 96h inactive.
Screening CCCn1c(SCC(=O)N2c3ccccc3Sc3ccccc32)nc2c1c(=O)n(C)c(=O)n2C returned HCV inh inconclusive, Cycloheximide cs inactive, Shiga toxin inh inactive, HCMV antiviral inactive, Pf growth 48h inactive and Pf growth 96h inconclusive.
For CS(=O)(=O)N(CC(=O)Nc1ccc2c(c1)OCO2)Cc1ccc(Cl)cc1 the results were HCV inh inactive, Cycloheximide cs inactive, Shiga toxin inh inactive, HCMV antiviral inactive and Pf growth 48h inactive.
Screening Cc1ncc2c(n1)-c1cc(F)ccc1SC2 returned HCV inh inactive, Cycloheximide cs inactive, Shiga toxin inh inactive, HCMV antiviral inactive and Pf growth 96h inactive.
CCN(CC)c1nc(N)c2c(N)n(-c3ccccc3C)c(=S)c(C#N)c2c1C#N was read as HCV inh inactive, Cycloheximide cs inactive, Shiga toxin inh inactive, HCMV antiviral inactive and Pf growth 48h inactive.
Screening O=C(CCc1ccncc1)NC1CCCc2c1cnn2-c1cc(F)cc(F)c1 (stereo not given) returned HCV inh inactive, Cycloheximide cs inactive, Shiga toxin inh inactive, Pf growth 48h inactive and Pf growth 96h inconclusive.
Screening CCn1cc(CN2CCCC(C(=O)Nc3cccc(-c4cc5ccccc5[nH]4)c3)C2)cn1 (stereo not given) returned HCV inh inconclusive, Cycloheximide cs inactive, Shiga toxin inh inactive, HCMV antiviral inactive, Pf growth 48h 10µM and Pf growth 96h inactive.
For CCN(CC)c1ccc(NC(=S)NCC2CCCO2)cc1 (stereo not given) the results were HCV inh inactive, Cycloheximide cs 27.7, Shiga toxin inh 101.1, HCMV antiviral inactive, Pf growth 48h inactive and Pf growth 96h inconclusive.
`Cc1onc(-c2c(F)cccc2Cl)c1C(=O)N(Cc1ccccc1)C(C)C` gave HCV inh inconclusive, Cycloheximide cs inactive, Shiga toxin inh inactive, Pf growth 48h inconclusive and Pf growth 96h inconclusive.
Cc1c2cnn(CC(=O)N3CCC4(CC3)OCCO4)c(=O)c2c(C)n1Cc1cccc(Cl)c1 was read as HCV inh inactive, Cycloheximide cs inactive, Shiga toxin inh inactive, HCMV antiviral inconclusive, Pf growth 48h inactive and Pf growth 96h inconclusive.
`COc1cc(COc2ccc3c(C)c(Cc4ccccc4)c(=O)oc3c2C)cc(OC)c1OC` gave HCV inh 6.3µM, Cycloheximide cs inactive, Shiga toxin inh inactive, HCMV antiviral inactive, Pf growth 48h inconclusive and Pf growth 96h 1.9µM.
CN(C)C=Nc1ccccc1C1C=NNC1=O (stereo not given) was read as Cycloheximide cs 23, Shiga toxin inh 52, Pf growth 48h inactive and Pf growth 96h inactive.
CCCCCC(=O)Nc1cc(S(=O)(=O)N2CCCCC2)ccc1N1CCOCC1 was read as HCV inh inconclusive, Cycloheximide cs inactive, Shiga toxin inh inactive, HCMV antiviral inactive, Pf growth 48h 13µM and Pf growth 96h inconclusive.
For Cc1cccc(OCCn2c(CCCO)nc3ccccc32)c1 the results were HCV inh inactive, Cycloheximide cs inactive, Shiga toxin inh inactive, HCMV antiviral inactive, Pf growth 48h 15µM and Pf growth 96h inconclusive.
COc1cc2c(=O)c(S(=O)(=O)c3ccc(F)cc3)cn(Cc3ccccc3C)c2cc1OC was read as HCMV antiviral inactive.
Screening COc1cc(C#Cc2c(-c3cncn3C)n(C)c3ccc(-c4cnc(OC)nc4)cc23)cc(OC)c1 returned HCV inh inconclusive, HCMV antiviral inactive, Pf growth 48h inconclusive and Pf growth 96h 2.6µM.
`O=C1[C@H]2[C@@H](c3ccc(F)cc3)N3C(=O)N(c4cccc(Br)c4)C(=O)[C@@]3(Cc3ccccc3)[C@H]2C(=O)N1C1CCCCC1` gave HCV inh inactive, HCMV antiviral inactive, Pf growth 48h 4.15µM and Pf growth 96h inconclusive.
Screening C=CC[C@@H](CC(=O)N(CCO)Cc1ccccc1)C(=O)N[C@H](COC(=O)[C@@H](CC=C)CC(=O)OC(C)(C)C)Cc1c[nH]c2ccccc12 returned HCV inh 11.2µM and HCMV antiviral inactive.
For O=CN1c2ccccc2CSc2ccccc21 the results were HCV inh inactive and HCMV antiviral inactive.
Screening Cc1c(C(=O)N2CCCCCC2)c(S(=O)(=O)Nc2ccc(OC(F)(F)F)cc2)c(C)n1C returned HCMV antiviral inactive.
CCCC(=O)Nc1nc2ccc(OCC)cc2s1 was read as HCV inh inactive, Cycloheximide cs 46.4, Shiga toxin inh 72.7, HCMV antiviral inactive, Pf growth 48h inactive and Pf growth 96h inactive.
For COc1cccc(NC(=O)CCN2CCN(CCO)CC2)c1 the results were HCMV antiviral inactive.
For CC(=O)c1ccc(NC(=O)COc2ccccc2C(=O)Nc2ccccc2)cc1 the results were HCV inh inconclusive, Cycloheximide cs 13, Shiga toxin inh 49, HCMV antiviral inactive, Pf growth 48h inconclusive and Pf growth 96h inactive.
For COC(=O)Cn1cc(/C=N/NC(=O)COc2cccc3cccnc23)c2ccccc21 the results were HCV inh inactive, Cycloheximide cs inactive, Shiga toxin inh inactive, HCMV antiviral -70, Pf growth 48h inactive and Pf growth 96h inactive.

Bioassay records (PubChem BioAssay)
